The text below walks through data of the OligoGym collection.
Also: reference of the scale not given here.

The target in the first test is KDELR1. In words: pooled miR-30 sensor sort-seq; sequence = guide strand. The conditions noted are these: shRNA.
Consider ATCGTAAGTAGCTTTGAACTTG, for which the sensor-assay potency score (higher = more potent) was -0.446.

On to TCGTAAGTAGCTTTGAACTTGC, for which the sensor-assay potency score (higher = more potent) is -0.201. With TAAGTAGCTTTGAACTTGCTAT, the sensor-assay potency score (higher = more potent) was -0.0372. On to TTTGGTGATATAGAGGTAGAAG, for which the sensor-assay potency score (higher = more potent) was -0.962.

TAAATCAACCAGACCGTGGTGA showed a sensor-assay potency score (higher = more potent) of 0.82.

Another test deals with KDM2B. The test is described as above. The conditions noted are these: shRNA.
Turning to TGGTTGAACAGCTTCTCCCTTG, the sensor-assay potency score (higher = more potent) is -0.428. TATCGCTGGCGGTCAATCGGGC: the sensor-assay potency score (higher = more potent) is -0.118.

In the case of TTACACTTCGGACACTCCCAGC, the sensor-assay potency score (higher = more potent) is -1.12.

For TTTGGCATCGTTCCACACGGTC, the sensor-assay potency score (higher = more potent) was -1.07. Same read-out and setting: with TTCTTGGAGATATTGGTCCAGC the figure was -0.935; with TAAACTTGCCTTCCTCCTCTTC, -0.422. TATCTCTCCAGGACATACCAGC: the sensor-assay potency score (higher = more potent) is -0.897. Regarding TTCTTTGCCAGGTTTGAGCCGC, the sensor-assay potency score (higher = more potent) is -0.547. TTCGAGTGCTCATCCGACCTGC came in with a sensor-assay potency score (higher = more potent) of 0.201. Take TTGGAGATATTGGTCCAGCTGA: the sensor-assay potency score (higher = more potent) is -0.912. As for TTCTTTGCCAGGTTTGAGCTGC, the sensor-assay potency score (higher = more potent) was -0.103. On to TTGTCCATCTGACCTGGCCTGT, for which the sensor-assay potency score (higher = more potent) was -0.884.

For the next test, the target named is KDR. The test is described as above. The conditions noted are these: shRNA.
As to TAATTTGGTTCTGTCTTCCAAA, the sensor-assay potency score (higher = more potent) was -0.462. Consider TAGCTGATCATGTAGCTGGGAA, for which the sensor-assay potency score (higher = more potent) is -0.114. In the case of TTCTTCTTGGTCATCAGCCCAC, the sensor-assay potency score (higher = more potent) is -0.727. With TTTTGCTTCACAGAAGACCATG, the sensor-assay potency score (higher = more potent) was -1.02.

For TAGACTGGTAACTTTCATCATT, the sensor-assay potency score (higher = more potent) was -0.75.

For TTGACTGCTACTGTCCTGCAAG, the sensor-assay potency score (higher = more potent) is -0.615. In the case of TAATAGACTGGTAACTTTCATC, the sensor-assay potency score (higher = more potent) was -0.621. On the same count and under the same terms, under TTGCACTCCAATCTCTATCAGC stands -0.492; under ATTTTGACTGCTACTGTCCTGC, 0.0399. The sequence TGTCTTTTCTTGGTCTTCCTGT returned a sensor-assay potency score (higher = more potent) of 0.316. Same read-out and setting: under TTCTTCTACATCACTGAGGGAC stands -0.165; under TTGCTGTCTTGTCAATTCCAAA, -1.68.

The target in another test is KHDRBS3. The test is described as above. As to conditions: shRNA.
The sequence TTGAGTTAGTCCACTCTTCTTG came in with a sensor-assay potency score (higher = more potent) of 0.078. Same read-out and setting: with TGGTACTACAACTCCAACTGGC the figure was -0.54; with TTGCTGTCCTCGCTGAAGGTGC, -1.17. For TTGAACAGTATACAGGACTGGT, the sensor-assay potency score (higher = more potent) is -0.303.

For TTGAGATGGAAGTACTTCGCTT, the sensor-assay potency score (higher = more potent) is -0.344. On to TTGTGTCTTGAGTTAGTCCACT, for which the sensor-assay potency score (higher = more potent) is -0.733.

Turning to TTCTTCTTGTAAACGCTTCAGA, the sensor-assay potency score (higher = more potent) is -0.501. Same read-out and setting: under TAAGTCTCTTGTGTCGGGGGTG stands -0.204. As for TAGTCCACTCTTCTTGCCCGTA, the sensor-assay potency score (higher = more potent) was -0.553. Take TACTACAACTCCAACTGGCCGG: the sensor-assay potency score (higher = more potent) was -0.46. For the sequence TTCTATTTCTTGGTTCACCAGG, the sensor-assay potency score (higher = more potent) was -0.397.
